Compounds with a hit are over-represented: about 7.5% of the library has one in this group of screens.
ELG1 genotox: induces genotoxicity in HEK293T cells with luciferase-tagged ELG1 | HEK293T ELG1-luciferase reporter, luminescence, 16 h | Potency, µM (top dose mostly 46 µM), for the others: at the top dose activity change, positive = activation, hits mostly activators | 1.3% of 330,000 active | AID 504466; note: % of control where 0% means no effect; nearly all actives have a fitted effect of over 60% in size
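Step 1: seed 2,000 HEK293T ELG1-luciferase cells per well. Step 2: add compound or DMSO, incubate 16 hr at 37 °C. Step 3: ONE-Glo, 30 min at room temperature, read luminescence.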
KinaseGlo FLuc: Kinase-Glo luciferase inhibition (counter-screen) | Q27757 | Kinase-Glo luciferase, ATP luminescence, 8 min | Potency, µM (top dose mostly 38.3 µM), inactives show top-dose activity change, negative = inhibition, usual class: inhibitors | 0.28% of 200,000 active | AID 1379; note: % is set by controls: 0 for no effect and ±100 for the full control effect; nearly all actives have a fitted effect of over 60% in size
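Substrate mix (final 50 mM imidazole pH 7.2, 50 mM KCl, 7 mM MgCl2, 10 uM ATP, 0.01% Tween 20, 0.05% BSA) plus pin-tool compound, then Kinase-Glo detection mix; 8 min ambient, luminescence read.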
SMN2 splice enh: SMN2 splice variant enhancement; Potency, µM (top dose mostly 46.1 µM), for inactives: top-dose activity change, positive = activation, most hits filed as activators; 2.8% of 210,000 active; HEK293 SMN2-luciferase splicing reporter, luminescence, 30-36 h; AID 1458; note: % of control where 0% means no effect; nearly all actives have a fitted effect of over 55% in size
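qHTS luciferase splicing reporter: luminescence rises when SMN2 exon 7 is included in transfected HEK293 cells. Compound exposure lasted 30-36 h at 37C, with 4.5 mM final sodium butyrate as control, followed by a ONE-Glo read.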
FLuc counter: counter-screen for miR-21 project: firefly luciferase inhibitors or activators; P08659; purified FLuc, Km substrates, luminescence inhibition; Potency, µM (top dose mostly 57.5 µM), without a hit: at the top dose activity change, negative = inhibition, usual class: inhibitors; 6.9% of 360,000 active; AID 588342;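 note: plate controls were vehicle for no effect and reference inhibitor for full effect; nearly all actives have a fitted effect of over 55% in size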
Target sequence (P08659 whole entry, looked up): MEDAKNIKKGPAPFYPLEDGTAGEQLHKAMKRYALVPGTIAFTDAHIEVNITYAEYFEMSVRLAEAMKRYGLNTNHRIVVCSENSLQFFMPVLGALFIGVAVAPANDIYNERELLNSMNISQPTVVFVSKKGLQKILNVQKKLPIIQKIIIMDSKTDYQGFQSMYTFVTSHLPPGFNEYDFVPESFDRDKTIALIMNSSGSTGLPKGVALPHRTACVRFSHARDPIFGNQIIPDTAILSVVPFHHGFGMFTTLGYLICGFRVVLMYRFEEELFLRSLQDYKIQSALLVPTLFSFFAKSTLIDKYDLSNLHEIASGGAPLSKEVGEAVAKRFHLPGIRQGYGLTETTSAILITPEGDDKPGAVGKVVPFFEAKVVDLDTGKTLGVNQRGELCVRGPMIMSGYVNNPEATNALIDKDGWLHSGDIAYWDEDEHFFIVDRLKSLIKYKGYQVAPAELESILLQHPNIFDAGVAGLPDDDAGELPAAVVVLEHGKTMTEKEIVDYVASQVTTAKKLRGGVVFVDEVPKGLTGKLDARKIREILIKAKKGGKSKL
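Purified P. pyralis luciferase, 10 nM final, with Km-level 10 uM D-luciferin and 10 uM ATP in 50 mM Tris acetate pH 7.5, 10 mM Mg acetate, 0.01% Tween-20, 0.05% BSA; 6-point qHTS titration about 60 µM downward; luminescence read.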
Rab9 prom act: activates the Rab9 promoter | Huh7 Rab9 promoter-luciferase reporter, luminescence, 24 h | Potency, µM (series often up to 9.22 µM), for the others: top-dose activation, negative = inhibition, hits mostly activators | 2.8% of 320,000 active | AID 485297; note: % of control where 0% means no effect; nearly all actives have a fitted effect of over 60% in size
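Huh7 cells stably carrying a Rab9 promoter-luciferase reporter, 1500 cells per well in OP-MEM I with 10% FBS, treated with compound 24 hours at 37C. Luciferase activity read by luminescence after 10 minutes with Amplite reagent.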
NPC1 prom act: NPC1 promoter activation; Huh7 NPC1 promoter luciferase reporter, 24 h; Potency, µM (highest dose often 9.22 µM), inactives show top-dose activation, actives largely listed as activators; 2.4% of 320,000 active; note: % of control where 0% means no effect; nearly all actives have a fitted effect of over 60% in size
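Luminescence from an NPC1 promoter-driven luciferase reporter in stably transfected Huh7 cells was measured after 24 h compound treatment at 37 °C, followed by 10 min ambient incubation with luciferase detection reagent.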
Starred values were filed as active, the others as inactive; u = inconclusive; x = no result given; [ ] = dose if it differs, or a comment. Calls come from the whole dose curve; as a rule, active = well fitted curve in the direction sought with a large enough effect; inconclusive = small, poorly fitted or top-dose-only effect, or another doubt; inactive = no such curve, though single readings can be large; an effect the other way counts as inactive or inconclusive. Potency is the fitted concentration of half-maximal effect.

SMILES	ELG1 genotox	KinaseGlo FLuc	SMN2 splice enh	FLuc counter	Rab9 prom act	NPC1 prom act
CCc1cc2c(=O)oc(-c3ccc(Br)cc3)nc2s1	-1%	x	x	6µM*	18%	14%
Cc1nnc(SCc2ccc(C(=O)O)cc2)s1	-1%	-1%	-8%	2%	18%	-1%
O=C(NCc1ccccn1)c1cc(-c2ccc(Cl)cc2)nc2ccccc12	-6%	-2%	16%	5.4µM*	-1%	3%
COC(=O)c1n[nH]n(-c2ccccc2)c1=O	x	x	5%	7%	x	x
O=C(NC(=S)Nc1ccc(CN2CCOCC2)cc1)c1ccco1	u	x	x	17µM*	u	20%
COc1ccc(S(=O)(=O)N2CCN(c3ccc(Cl)c(Cl)c3)CC2)c2ccccc12	x	x	-22%	0%	x	x
Cc1ccc(NC(=O)N2CCc3c([nH]c4ccccc34)C2c2ccccc2F)c(Cl)c1 (stereo not drawn)	x	x	x	-1%	x	x
COc1ccccc1CNC(=O)c1cc2cc(C)ccc2n1C	x	x	x	1%	x	x
O=C(CCc1ccccc1)Nc1ccccc1	0%	-2%	x	-3%	0%	-4%
COc1ccc(-n2nc3cc(C)c(NC(=S)NC(=O)c4ccccc4C)cc3n2)cc1	u	4%	9%	2.4µM*	16%	1%
Cc1cccnc1NC(=O)c1cc2ccccc2oc1=O	2.1µM*	-19%	20µM*	0.6µM*	1µM*	1.8µM*
COc1ccc(NC(=O)NCc2ccccc2F)cc1OC	-1%	2%	11%	-4%	-2%	-2%
Cc1cccn2cc(-c3ccc(S(=O)(=O)N4CCCCC4)cc3)nc12	-4%	-2%	x	0%	0%	0%
CCOC(=O)c1c(NC2=NS(=O)(=O)c3ccccc32)sc2c1CCCCC2	1%	x	x	0%	u	1.4µM*
COc1cc(SC)ccc1C(=O)Nc1ccc(C)cc1	u	-3%	x	1.9µM*	3.5µM*	u
COc1ccc(Cl)cc1NC(=O)c1cc(C)nc2c1c(C)nn2-c1ccccc1	x	x	x	-4%	x	x
Cc1cc(C)nc(Nc2n[nH]c(-c3ccccc3Br)n2)n1	18µM*	-18%	81%	9.5µM*	u	u
Cc1nc2cc(NCc3ccc(Cl)cc3)ccc2n1C	2.6µM*	x	x	2.1µM*	0.45µM*	0.45µM*
O=C(COC(=O)C1CC1)c1c[nH]c2ccccc12	u	-7%	u	12µM*	u	u
Cc1ccc2c(Cl)c(C)c(N3CCCC3)nc2n1	1%	0%	-10%	17µM*	2%	-2%
CCCCC	x	x	8%	x	x	x
COC(=O)c1ccc(C(NC(=O)OCc2ccccc2)/C(=C/[C@@H](C)C(=O)NCc2ccc(OC)c(O)c2)c2cccnc2)cc1 (stereo partly drawn)	x	-2%	6%	x	x	x
CC1CCCC(C)N1C(=O)CSc1nnc(-c2cccs2)o1 (stereo not drawn)	u	-1%	11µM*	12µM*	1.6µM*	1.1µM*
O=C(CCc1nc2ccccc2[nH]c1=O)OCc1ccc(S(=O)(=O)N2CCOCC2)cc1	1%	-1%	0%	2%	3%	-2%
CCc1cccc(NC(=O)CCCCCC2NC(=O)NC2C)c1 (stereo not drawn)	8%	2%	-22%	-1%	-4%	-7%
SMILES	ELG1 genotox	KinaseGlo FLuc	SMN2 splice enh	FLuc counter	Rab9 prom act	NPC1 prom act
O=C(NCCc1ccccc1F)c1cccc2cccnc12	u	x	x	17µM*	1.8µM*	3.2µM*
O=C(Nc1cc2nn(-c3ccccc3)nc2cc1Cl)c1ccco1	9.2µM*	-1%	11µM*	u	3.5µM*	4µM*
CC(=O)Nc1cc(-c2nc3cc(Cl)ccc3o2)ccc1C	x	x	x	-18%	x	x
Cc1cc(C(=O)CN2C(=O)C(=O)N(Cc3ccccc3)C2=O)c(C)n1Cc1ccccc1	1%	x	x	x	x	x
Cc1ccccc1OCC(O)Cn1nnc2ccccc21 (stereo not drawn)	u	3%	11µM*	21µM*	3.5µM*	u
O=C(/C=C/c1ccc2c(c1)OCO2)Nc1nc2ccccc2s1	18µM*	-3%	3.5µM*	1.2µM*	0.79µM*	1.6µM*
CC1CCc2nc(NC(=O)C3CCCO3)sc2C1 (stereo not drawn)	1.2µM*	-2%	2µM*	2.1µM*	0.5µM*	0.5µM*

From PubChem BioAssay
